TRHR PAM: allosterically enhances the human TRH receptor. P34981. TRHR cells, fluo-8 calcium fluorescence, EC20 TRH enhancement. enhancement, % at 2 µM. 360,000 compounds, 0.66% hits. AID 493056; in the data active = enhancement above about 30%; also: 0% is about no effect
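TRHR-expressing cells loaded with fluo-8 calcium dye were read kinetically (ex 480/em 530) during compound addition, then stimulated with an EC20 of TRH (10 nM final). Enhancement of the Gq-mediated intracellular calcium response was scored.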
D1 antagonist: human D1 dopamine receptor antagonism; HEK293 TREx D1 cells, calcium flux, dopamine EC80; stronger effect = lower value; 360,000 compounds, 3.2% hits; activity change, negative = inhibition, % at 10 µM; P21728; in the data active = activity change below about -30%; also: % is scaled to controls: 0 for no effect and ±100 for the full control effect
Target sequence (P21728 whole entry, looked up): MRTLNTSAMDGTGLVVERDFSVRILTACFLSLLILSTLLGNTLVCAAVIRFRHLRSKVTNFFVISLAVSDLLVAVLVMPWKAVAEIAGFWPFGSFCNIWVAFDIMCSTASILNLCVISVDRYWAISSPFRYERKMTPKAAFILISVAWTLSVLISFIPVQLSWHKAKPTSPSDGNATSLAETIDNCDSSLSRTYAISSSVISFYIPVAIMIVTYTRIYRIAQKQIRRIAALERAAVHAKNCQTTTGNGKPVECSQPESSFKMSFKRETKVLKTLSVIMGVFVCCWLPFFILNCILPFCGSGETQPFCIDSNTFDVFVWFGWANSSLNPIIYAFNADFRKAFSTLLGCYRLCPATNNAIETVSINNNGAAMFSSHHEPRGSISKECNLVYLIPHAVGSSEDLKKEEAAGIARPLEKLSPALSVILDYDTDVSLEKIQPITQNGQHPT
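Calcium flux readout: force-coupled, inducible Hek293 Trex D1 line, cells induced overnight at 30 C with tetracycline, dye-loaded 30–90 min at RT. Antagonism scored against EC80 dopamine challenge given 180 s after compound.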
D1 potentiator: human D1 dopamine receptor positive modulation; P21728; HEK293 TREx D1 cells, calcium flux, dopamine EC20 potentiation; potentiation, % at 10 µM; 360,000 compounds, 0.036% hits; AID 504651; in the data active = potentiation above about 30%; also: 0% is about no effect
D1 agonist: activates the human D1 dopamine receptor; P21728; HEK293 T-REx D1 cells, calcium flux, agonist mode; activation, % at 2 µM; 360,000 compounds, 1% hits; also: 0% is about no effect
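Agonism was scored from calcium flux recorded over 180 s (1 read/s) after pintool compound addition, following a 10-cycle baseline. Cells were inducible force-coupled HEK293 TREx D1, plated overnight at 30 C and loaded with no-wash calcium dye.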
TRHR agonist: TRH receptor (human) agonism; AID 493084; 360,000 compounds, 0.18% hits; TRHR cells, calcium flux fluo-8, FDSS agonist mode; activation, % at 2 µM; P34981; also: 0% is about no effect
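TRHR-expressing cells loaded with fluo-8 calcium dye; 23 nL library compound pin-transferred, kinetic FDSS fluorescence (Ex 480/Em 530) recorded about 180 s for agonist-induced calcium release, before a 10 nM TRH EC20 addition for potentiator mode.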
Numbers without * were called inactive; · = no result shown; ! = a repeat was not active. An excerpt weighted towards active compounds, which were near 4.7% of everything screened. Rule as the data show it, unless noted: active = activation above about 30%; inactive = the rest.

SMILES	TRHR PAM	D1 antagonist	D1 potentiator	D1 agonist	TRHR agonist
CC1Sc2ccc(S(=O)(=O)CCC(=O)NCc3ccc(Cl)cc3)cc2NC1=O (stereo unspecified)	-1	-27	6	6	-1
Cc1ccccc1OCCCCn1c(C2CC(=O)N(c3ccccc3Cl)C2)nc2ccccc21 (stereo unspecified)	4	-10	-4	32*	-2
CCOC(=O)c1cnc2c(ccc3ccccc32)c1Nc1ccc(N(C)C)cc1	-12	2	-1	6	0
Cc1cccc(-c2nc(Cn3c(SCc4cc(C)ccc4C)nc4ccncc43)c(C)o2)c1	4	16	6	10	0
COc1cc(N2CCCC2)c(OC)cc1/C=C(/C#N)c1ccc(Br)cc1	1	-15	-4	39*	8
Cc1ccc(NC(=O)Cn2c(=O)n(Cc3ccc4c(c3)OCO4)c(=O)c3ccc(C(=O)NC4CCCCC4)cc32)c(C)c1	-1	-22	0	0	0
O=S(=O)(c1ccc2c(c1)OCCO2)N1CCN(S(=O)(=O)c2c(F)ccc(O)c2F)CC1	4	-2	-2	9	0
CCOC(=O)c1c(NC(C)=O)c2c3c(sc2n1Cc1nc(-c2cccc(Cl)c2)oc1C)CCCC3	14	-37*	-5	0	0
Cc1cc(C)cc(OC(C)C(=O)Nc2ccc(S(=O)(=O)Nc3cc(C)nc(C)n3)cc2)c1 (stereo unspecified)	4	-1	1	3	-1
C[C@@H]1C=C(C(=O)N2CCN(Cc3ccc4c(c3)OCO4)CC2)O[C@H](OCCCCO)C1	16	-38*	-4	0	-1
Cc1ccccc1C(=O)NC1CC2CCCC(C1)N2Cc1ccc(Cl)cc1 (stereo unspecified)	-1	-73*	-9	1	1
O=C1c2ccccc2-c2onc3ccc(Oc4ccccc4)c1c23	32*	97	21	11	2
COc1ccc(CCNc2ccc(S(=O)(=O)N3CCN(C)CC3)cc2[N+](=O)[O-])cc1	6	-32*	-3	11	-1
COc1cccc(-n2ccnc2SCC(=O)Nc2c(C)cc(C)cc2C)c1	5	1	-2	4	0
Oc1ccc(/C=C/c2ccc3cccc(O)c3n2)cc1Br	2	-11	5	37*	21
O=[N+]([O-])c1ccc(C(=S)N2CCN(c3ccc(F)cc3)CC2)cc1	-2	-33*	4	0	0
Cc1ccc(C(=O)c2cn(CC(=O)Nc3ccc(C)cc3Cl)c3nc(C)ccc3c2=O)cc1	-25	-9	-1	0	0
O=S(=O)(Nc1ccc(-c2ccc(N3CCCC3)nn2)cc1)c1ccc(OC(F)(F)F)cc1	0	-9	2	3	0
CC(C)(C)NC(=S)Nc1cccc(C(F)(F)F)c1	8	-1	-9	31*	-1
CNc1cccc2c1C(=O)c1ccccc1C2=O	-8	-4	5	0	0
COc1ccccc1NC(=O)c1cc(=O)c2ccc(C)c(C)c2o1	2	5	1	0	0
O=S1(=O)C[C@@H](O)[C@@H](Nc2ccccc2)C1	-8	-12	-7	2	1
COc1ccccc1Oc1cn[nH]c1-c1ccc(O)cc1O	28	-32*	-6	2	0
CCC(C)NC(=O)Cn1cnc2sc(C)c(S(=O)(=O)N3CCN(c4ncccn4)CC3)c2c1=O (stereo unspecified)	1	10	-2	3	0
CCC(=O)Nc1ccccc1-c1nc2ccccc2n(C(C)C(=O)Nc2ccc(OC)cc2)c1=O (stereo unspecified)	-1	-31*	-4	6	1
SMILES	TRHR PAM	D1 antagonist	D1 potentiator	D1 agonist	TRHR agonist
COc1cc(CN(C(=O)c2ccc(C)cc2)C2CCS(=O)(=O)C2)cc(OC)c1OC (stereo unspecified)	1	-30*	-2	0	0
O=C(O)c1ccccc1-c1ccc(/C=C2\SC(=O)N(c3ccccc3)C2=O)o1	10	-7	3	4	2
COc1cc(C(=O)Nc2cccc(-c3nncn3C)c2)cc(OC)c1OC	34*	3	2	7	0
O=C(CSc1ncnc2c1cnn2-c1ccccc1)NC1CCCC1	-22	-91*	-4	9	0
CC(=O)c1ccc(NC(=O)CN2C(=O)COc3ccc(S(=O)(=O)N4CCCC4)cc32)cc1	13	4	-5	1	-1
Cc1c(Cl)cccc1-c1ccc(C(=O)Nc2ccc(F)cc2)o1	0	-14	-3	17	3
Cc1ccc(CNC(=O)CCSCc2cnn(-c3ccccc3)c2-n2cccc2)cc1	4	-34*	-3	-2	0
COc1ccc(C(CNC(=O)C(Cc2ccccc2)NC(N)=O)N(C)C)cc1 (stereo unspecified)	2	-12	4	3	0
COc1ccccc1CCN1CCCC(CN(C)C(=O)c2ccoc2)C1 (stereo unspecified)	-1	-13	-5	1	0
CCCCCCc1cc2cc(-c3nnc(-c4ccccc4OC)o3)c(=O)oc2cc1O	-14	-9	-9	303*	148*
COc1ccc(-c2onc(C)c2C)cc1S(=O)(=O)NC1CCCCC1	15	21	0	0	0
COc1ccc(S(=O)(=O)N2CCN(C(=O)CCc3c[nH]c4ccccc34)CC2)cc1	-5	-5	2	0	1
COCC(C)n1c(SCC(=O)NC(=O)NC2CCCC2)nc2ccccc2c1=O (stereo unspecified)	8	5	-2	1	0
CC1CCN(C(C(=O)Nc2ccc3c(c2)OCO3)c2ccccc2)CC1 (stereo unspecified)	-9	-42*	-9	2	-1
O=C(C[n+]1ccccc1)Nc1c(Cl)cc(Cl)cc1Cl	39*	9	5	2	-1
CCCN(C(=O)CCOc1ccc(C(C)(C)C)cc1)c1c(N)n(Cc2ccccc2)c(=O)[nH]c1=O	0	-50*	-11	3	0
COc1ccc(-c2noc(N3CCC(C(=O)Nc4ccccc4Cl)CC3)n2)cc1	-2	-34*	-7	3	0
COc1ccc(CNC(=O)c2cc3cc(S(=O)(=O)N4CCCCC4)ccc3n2C)c(OC)c1	1	2	-5	4	1
Fc1ccc(CNC(=S)NC2CCCCCC2)cc1	-11	-36*	-6	15	0
CCC(C)NC(=O)c1cn(CC)c2ccc(S(=O)(=O)N(C)C)cc2c1=O (stereo unspecified)	-3	-5	-1	2	0
c1ccc(CN2CCN(C3=Nc4cccc5cccc3c45)CC2)cc1	0	7	1	3	5
COc1ccc(N(CC(=O)NCc2ccc(C)cc2)S(=O)(=O)c2c(C)[nH]c(=O)[nH]c2=O)cc1	-7	-35*!	-7	-1	6
O=C(CSc1nnnn1-c1cccc(Cl)c1)Nc1ccc2c(c1)CCC2	12	17	8	5	0
CCOC(=O)Cn1nc(C)cc1NC(=O)c1cc(OC)c(OC)c(OC)c1	-3	0	2	1	0
COc1ccc(S(=O)(=O)NCC(c2ccco2)N2CCOCC2)cc1OC (stereo unspecified)	-3	·	0	-1	1

High-throughput results deposited in PubChem by National Center for Advancing Translational Sciences (NCATS).
